PubChem BioAssay (EPA / NIEHS)
Results filed as inconclusive are left out. Active and inactive are the calls of the source. How the source made its calls, unless noted: active means hit-call score of the fitted dose curve at least 0.9, where 1 is the maximum; inactive means score below 0.9.

What was measured:
[1] = ATG_NFI_CIS: Attagene CIS-FACTORIAL HepG2 Assay for human Nuclear Factor I (NFI) (AID 2282989); conditions: HepG2 cis-regulatory reporter, NFI response element transcription; actives raise or lower the signal
Outline: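 Reporter transcription driven by endogenous transcription factors in HepG2 cells; 24 h treatment. Quantitation by labelled RT-PCR fragments on capillary electrophoresis, gain- or loss-of-signal relative to DMSO.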

[2] = biological target: Myc proto-oncogene protein (Homo sapiens) (UniProt P01106); assay: ATG_Myc_CIS: Attagene CIS-FACTORIAL HepG2 Assay for human Myelocytomatosis (Myc) Proto-Oncogene Transcription Factor (AID 2282990); conditions: HepG2, Attagene cis-reporter transcription factor activity; actives raise or lower the signal
Chain of Myc proto-oncogene protein (Homo sapiens) (P01106 whole entry, looked up): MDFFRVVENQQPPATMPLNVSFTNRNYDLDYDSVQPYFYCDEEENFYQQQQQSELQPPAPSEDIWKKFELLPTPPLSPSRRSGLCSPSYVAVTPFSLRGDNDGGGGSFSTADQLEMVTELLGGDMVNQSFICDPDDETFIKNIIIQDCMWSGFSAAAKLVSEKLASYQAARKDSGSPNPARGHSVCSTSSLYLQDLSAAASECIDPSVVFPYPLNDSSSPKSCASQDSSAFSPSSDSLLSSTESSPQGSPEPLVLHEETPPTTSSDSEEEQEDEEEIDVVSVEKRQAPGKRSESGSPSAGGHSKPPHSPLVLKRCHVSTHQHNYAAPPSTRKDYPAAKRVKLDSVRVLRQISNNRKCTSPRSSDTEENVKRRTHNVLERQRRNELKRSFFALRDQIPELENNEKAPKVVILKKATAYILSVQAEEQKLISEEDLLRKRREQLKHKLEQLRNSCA
Outline: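 Transiently transfected HepG2 cells bearing cis-promoter reporter units for endogenous transcription factors; 24 h exposure. Reporter mRNA measured by RT-PCR, 6-FAM primer extension, HpaI cut and capillary electrophoresis; bidirectional fit relative to DMSO.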

[3] = ATG_NF_kB_CIS: Attagene CIS-FACTORIAL HepG2 Assay for human Nuclear Factor Kappa B (NF-kB) (AID 2282991); conditions: HepG2 Attagene cis-factorial NF-kB reporter mRNA; actives raise or lower the signal
Outline: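 Endogenous transcription factor activity in HepG2 was captured via cis-regulated reporter constructs; after 24 h dosing, reporter mRNA was reverse-transcribed, amplified, fluorescently labelled and sized by capillary electrophoresis, with activity fitted bidirectionally relative to DMSO.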

[4] = ATG_Oct_MLP_CIS: Attagene CIS-FACTORIAL HepG2 Assay for human Octamer-Binding Transcription Factor (Oct) (AID 2282993); conditions: HepG2 Attagene cis-factorial Oct reporter, mRNA; actives raise or lower the signal
Outline: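 Transfected HepG2 cells, 24 h treatment. Reporter mRNA quantified by RT-PCR–capillary electrophoresis; bidirectional fitting against DMSO.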

[5] = biological target: Cellular tumor antigen p53 (Homo sapiens) (UniProt P04637); assay: ATG_p53_CIS: Attagene CIS-FACTORIAL HepG2 Assay for human p53 Transcription Factor (AID 2282994); conditions: HepG2 p53 cis-element reporter, Attagene mRNA; actives raise or lower the signal
Chain of Cellular tumor antigen p53 (Homo sapiens) (P04637 whole entry, looked up): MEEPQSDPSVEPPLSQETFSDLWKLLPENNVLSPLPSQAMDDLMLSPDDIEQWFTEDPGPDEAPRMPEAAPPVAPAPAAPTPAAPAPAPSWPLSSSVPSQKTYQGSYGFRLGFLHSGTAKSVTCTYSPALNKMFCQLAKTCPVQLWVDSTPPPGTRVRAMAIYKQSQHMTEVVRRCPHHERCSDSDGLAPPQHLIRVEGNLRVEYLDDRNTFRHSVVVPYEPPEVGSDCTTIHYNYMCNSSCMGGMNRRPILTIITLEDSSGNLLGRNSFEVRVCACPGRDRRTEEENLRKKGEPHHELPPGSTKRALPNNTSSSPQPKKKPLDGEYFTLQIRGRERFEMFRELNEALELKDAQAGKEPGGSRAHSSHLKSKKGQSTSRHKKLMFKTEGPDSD
Outline: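 Endogenous p53 activity read in transiently transfected HepG2 from a cis-element-driven reporter transcript after 24 h exposure. RNA reverse-transcribed, PCR-amplified, fluorescently labelled and sized by capillary electrophoresis; gain or loss fitted against DMSO baseline.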

[6] = biological target: human Peroxisome Proliferator-activated Receptor delta (PPARd), PPARD (gene 5467) (UniProt Q03181); assay: ATG_PPARd_TRANS: Attagene TRANS-FACTORIAL HepG2 Assay for human Peroxisome Proliferator-activated Receptor delta (PPARd) (AID 2283002; active means hit-call score of the fitted dose curve at least 0.9, where 1 is the maximum)
Chain of human Peroxisome Proliferator-activated Receptor delta (PPARd), PPARD (gene 5467) (Q03181 whole entry, looked up, the tested form may be a part): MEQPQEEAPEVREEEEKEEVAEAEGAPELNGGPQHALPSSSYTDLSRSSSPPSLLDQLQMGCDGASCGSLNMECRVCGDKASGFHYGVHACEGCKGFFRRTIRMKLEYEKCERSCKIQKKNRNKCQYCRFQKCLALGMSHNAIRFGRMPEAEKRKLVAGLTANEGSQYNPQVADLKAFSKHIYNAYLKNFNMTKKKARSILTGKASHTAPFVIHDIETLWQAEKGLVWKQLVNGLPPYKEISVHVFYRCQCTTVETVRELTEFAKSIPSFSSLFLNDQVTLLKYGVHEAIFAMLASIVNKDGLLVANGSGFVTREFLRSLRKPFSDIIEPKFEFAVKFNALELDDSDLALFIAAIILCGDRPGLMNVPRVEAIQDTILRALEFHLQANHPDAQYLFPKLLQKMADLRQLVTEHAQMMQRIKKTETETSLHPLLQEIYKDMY
Outline: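 HepG2 cells transiently transfected with GAL4-UAS multiplexed reporter units driven by exogenous chimeric NR-GAL4 proteins; 24 h compound exposure. Reporter mRNA measured by RT-PCR, 6-FAM primer extension, HpaI digestion and capillary electrophoresis; gain of signal fitted relative to DMSO.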

[7] = biological target: Peroxisome proliferator-activated receptor gamma (Homo sapiens) (UniProt P37231); assay: ATG_PPARg_TRANS: Attagene TRANS-FACTORIAL HepG2 Assay for human Peroxisome Proliferator-activated Receptor-gamma (PPARg) (AID 2283007; active means hit-call score of the fitted dose curve at least 0.9, where 1 is the maximum)
Chain of Peroxisome proliferator-activated receptor gamma (Homo sapiens) (P37231 whole entry, looked up, the tested form may be a part): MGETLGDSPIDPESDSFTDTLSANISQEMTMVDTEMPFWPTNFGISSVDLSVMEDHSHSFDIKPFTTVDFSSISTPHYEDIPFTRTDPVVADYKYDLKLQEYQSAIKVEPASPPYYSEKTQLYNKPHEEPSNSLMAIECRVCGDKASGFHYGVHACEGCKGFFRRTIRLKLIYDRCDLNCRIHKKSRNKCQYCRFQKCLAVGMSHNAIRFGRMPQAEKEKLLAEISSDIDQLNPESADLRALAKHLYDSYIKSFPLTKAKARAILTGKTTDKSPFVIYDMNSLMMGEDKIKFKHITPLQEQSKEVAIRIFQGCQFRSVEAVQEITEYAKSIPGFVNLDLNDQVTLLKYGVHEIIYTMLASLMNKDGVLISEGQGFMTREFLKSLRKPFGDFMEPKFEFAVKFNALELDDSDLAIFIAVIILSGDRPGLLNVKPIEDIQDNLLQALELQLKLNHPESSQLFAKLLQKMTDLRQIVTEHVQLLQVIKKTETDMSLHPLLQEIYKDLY
Outline: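 A TRANS-format multiplexed reporter assay measures activity of an exogenous chimeric NR-Gal4 protein in HepG2 cells. After 24 h of chemical exposure, reporter transcripts are amplified, fluorescently labelled and sized by capillary electrophoresis, with gain of signal scored against DMSO.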

[8] = biological target: Nuclear receptor subfamily 1 group I member 2 (Homo sapiens) (UniProt O75469); assay: ATG_PXR_TRANS: Attagene TRANS-FACTORIAL HepG2 Assay for human Pregnane X Receptor (PXR) (AID 2283008; active means hit-call score of the fitted dose curve at least 0.9, where 1 is the maximum)
Chain of Nuclear receptor subfamily 1 group I member 2 (Homo sapiens) (O75469 whole entry, looked up, the tested form may be a part): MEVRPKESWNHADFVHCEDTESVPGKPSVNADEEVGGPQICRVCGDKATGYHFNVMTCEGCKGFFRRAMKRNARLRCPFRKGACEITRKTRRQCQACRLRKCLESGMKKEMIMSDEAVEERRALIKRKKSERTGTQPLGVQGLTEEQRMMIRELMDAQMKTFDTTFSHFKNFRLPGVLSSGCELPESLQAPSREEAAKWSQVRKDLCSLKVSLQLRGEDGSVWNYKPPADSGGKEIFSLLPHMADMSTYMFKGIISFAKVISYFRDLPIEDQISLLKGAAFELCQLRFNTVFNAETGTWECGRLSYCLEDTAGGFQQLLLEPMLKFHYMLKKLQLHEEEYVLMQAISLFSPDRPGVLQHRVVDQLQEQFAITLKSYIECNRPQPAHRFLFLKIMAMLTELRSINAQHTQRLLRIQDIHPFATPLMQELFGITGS
Outline: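 Transactivation by exogenous PXR–GAL4 fusion measured as reporter transcript induction after 24 h compound treatment of transfected human HepG2 cells. Read-out via RT-PCR and capillary electrophoresis of labelled fragments, fitted upward relative to DMSO.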

[9] = ATG_NRF2_ARE_CIS: Attagene CIS-FACTORIAL HepG2 Assay for human Nuclear Factor Erythroid 2 Related Factor 2 (NFR2) response to Antioxidant Response Elements (ARE) (AID 2282992); conditions: HepG2 Attagene ARE/NRF2 reporter, transcription factor activity; actives raise or lower the signal
Outline: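 Endogenous transcription factor activity read out as reporter transcript levels (RT-PCR plus capillary electrophoresis, fluorescence) in transiently transfected HepG2 cells. Measured at 24 h after dosing; gain or loss of signal fitted versus DMSO.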

[10] = BSK_3C_TissueFactor: BioMAP Diversity Plus: 3C Assay for Tissue Factor Biomarker Activity (AID 2282997); conditions: BioMAP 3C HUVEC, tissue factor biomarker readout; actives raise or lower the signal
Outline: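 In this endothelial system, HUVEC are treated for 24 h and Tissue Factor is assessed by ELISA, normalised to DMSO.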

[11] = BSK_3C_uPAR: BioMAP Diversity Plus: 3C Assay for Urokinase-type plasminogen activator receptor (uPAR) Biomarker Activity (AID 2282998); conditions: BioMAP 3C HUVEC, uPAR biomarker ELISA; actives raise or lower the signal
Outline: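 Readout: ELISA for surface uPAR. System: human umbilical vein endothelial primary cells, 24 h after chemical exposure. Analysis: bidirectional fit, DMSO baseline.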

[12] = BSK_3C_VCAM1: BioMAP Diversity Plus: 3C Assay for Vascular cell adhesion molecule 1 (VCAM1) Biomarker Activity (AID 2282999); conditions: BioMAP 3C HUVEC, VCAM1 ELISA, cytokine-stimulated; actives raise or lower the signal
Outline: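 HUVEC primary cells, 24 h compound exposure; VCAM-1 by ELISA; gain/loss of signal fitted bidirectionally vs DMSO baseline.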

[13] = BSK_4H_Eotaxin3: BioMAP Diversity Plus: 4H Assay for Eotaxin 3 Biomarker Activity (AID 2283000); conditions: primary human endothelial cells (HUVEC); actives raise or lower the signal
Outline: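 ELISA quantitation of CCL26 (Eotaxin-3) protein from chemically dosed human vascular endothelial cells at 24 h; increases and decreases both scored relative to DMSO-treated baseline.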

[14] = biological target: human Peroxisome Proliferator-activated Receptor alpha (PPARa), PPARA (gene 5465) (UniProt Q07869); assay: ATG_PPARa_TRANS: Attagene TRANS-FACTORIAL HepG2 Assay for human Peroxisome Proliferator-activated Receptor alpha (PPARa) (AID 2283001; active means hit-call score of the fitted dose curve at least 0.9, where 1 is the maximum;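 on AC50: potency for gain of reporter signal over DMSO so agonist or activator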)
Chain of human Peroxisome Proliferator-activated Receptor alpha (PPARa), PPARA (gene 5465) (Q07869 whole entry, looked up, the tested form may be a part): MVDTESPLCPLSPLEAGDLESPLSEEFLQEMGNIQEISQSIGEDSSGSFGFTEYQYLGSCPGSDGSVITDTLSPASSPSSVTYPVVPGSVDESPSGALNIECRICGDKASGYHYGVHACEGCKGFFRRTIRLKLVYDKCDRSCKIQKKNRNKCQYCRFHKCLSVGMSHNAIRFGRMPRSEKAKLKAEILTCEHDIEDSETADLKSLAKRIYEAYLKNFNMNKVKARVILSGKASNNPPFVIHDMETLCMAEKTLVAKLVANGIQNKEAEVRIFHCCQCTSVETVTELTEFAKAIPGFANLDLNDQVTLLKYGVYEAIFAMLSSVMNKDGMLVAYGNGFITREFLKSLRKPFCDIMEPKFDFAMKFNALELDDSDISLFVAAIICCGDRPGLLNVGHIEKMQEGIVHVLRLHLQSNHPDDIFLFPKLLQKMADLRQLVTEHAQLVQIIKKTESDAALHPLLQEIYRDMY
Outline: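 Transient HepG2 transfection, GAL4-UAS reporters, NR-Gal4 chimeras; 24 h compound exposure. Readout: reporter transcripts by RT-PCR, 6-FAM primer extension, HpaI digest, capillary electrophoresis. Positive direction vs DMSO baseline.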

[15] = read-out: Intercellular Adhesion Molecule 1 (ICAM1), ICAM1 (gene 3383); assay: BSK_3C_ICAM1: BioMAP Diversity Plus: 3C Assay for Intercellular Adhesion Molecule 1 (ICAM1) Biomarker Activity (AID 2283003); conditions: primary human endothelial cells (HUVEC); actives raise or lower the signal
Outline: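 Using DMSO as baseline, bidirectional curve fitting was applied to ICAM-1 ELISA signals from HUVEC in the 3C system, measured 24 h after compound addition.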

[16] = BSK_3C_Proliferation: Cell Proliferation Assessment in the BioMAP Diversity Plus: 3C Assay (AID 2283006); conditions: primary human endothelial cells (HUVEC);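 on AC50: potency may reflect either rise or fall in cell number versus DMSO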
Outline: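 Measured here: sulforhodamine B (0.1%) staining of TCA-fixed sub-confluent umbilical vein endothelial cultures 48 h post-dosing, absorbance 560 nm. DMSO served as negative control and baseline; both signal gain and loss were modelled.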

[17] = biological target: human Retinoic Acid Receptor beta (RARb), RARB (gene 5915) (UniProt P10826); assay: ATG_RARb_TRANS: Attagene TRANS-FACTORIAL HepG2 Assay for human Retinoic Acid Receptor beta (AID 2283004; active means hit-call score of the fitted dose curve at least 0.9, where 1 is the maximum)
Chain of human Retinoic Acid Receptor beta (RARb), RARB (gene 5915) (P10826 whole entry, looked up, the tested form may be a part): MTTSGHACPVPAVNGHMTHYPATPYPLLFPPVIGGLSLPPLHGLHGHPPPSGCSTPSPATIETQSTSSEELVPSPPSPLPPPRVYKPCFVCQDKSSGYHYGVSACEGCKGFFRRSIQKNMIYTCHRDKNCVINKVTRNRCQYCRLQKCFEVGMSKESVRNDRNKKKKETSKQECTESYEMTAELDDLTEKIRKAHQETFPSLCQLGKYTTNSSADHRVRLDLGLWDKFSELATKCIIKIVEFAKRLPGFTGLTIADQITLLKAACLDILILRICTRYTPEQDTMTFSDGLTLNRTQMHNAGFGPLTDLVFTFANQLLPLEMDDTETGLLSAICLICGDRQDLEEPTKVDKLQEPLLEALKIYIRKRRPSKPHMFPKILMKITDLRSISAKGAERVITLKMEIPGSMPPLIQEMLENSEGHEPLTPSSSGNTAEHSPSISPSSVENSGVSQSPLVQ
Outline: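 Fluorescent capillary-electrophoresis detection of GAL4-UAS reporter mRNA defines the endpoint, with induction over DMSO-treated wells scored as activity. Transiently transfected human hepatoma HepG2 cells expressing exogenous NR–Gal4 proteins are exposed to test chemicals for 24 h.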

[18] = biological target: Retinoic acid receptor alpha (Homo sapiens) (UniProt P10276); assay: ATG_RARa_TRANS: Attagene TRANS-FACTORIAL HepG2 Assay for human Retinoic Acid Receptor alpha (RARa) (AID 2283005; active means hit-call score of the fitted dose curve at least 0.9, where 1 is the maximum)
Chain of Retinoic acid receptor alpha (Homo sapiens) (P10276 whole entry, looked up, the tested form may be a part): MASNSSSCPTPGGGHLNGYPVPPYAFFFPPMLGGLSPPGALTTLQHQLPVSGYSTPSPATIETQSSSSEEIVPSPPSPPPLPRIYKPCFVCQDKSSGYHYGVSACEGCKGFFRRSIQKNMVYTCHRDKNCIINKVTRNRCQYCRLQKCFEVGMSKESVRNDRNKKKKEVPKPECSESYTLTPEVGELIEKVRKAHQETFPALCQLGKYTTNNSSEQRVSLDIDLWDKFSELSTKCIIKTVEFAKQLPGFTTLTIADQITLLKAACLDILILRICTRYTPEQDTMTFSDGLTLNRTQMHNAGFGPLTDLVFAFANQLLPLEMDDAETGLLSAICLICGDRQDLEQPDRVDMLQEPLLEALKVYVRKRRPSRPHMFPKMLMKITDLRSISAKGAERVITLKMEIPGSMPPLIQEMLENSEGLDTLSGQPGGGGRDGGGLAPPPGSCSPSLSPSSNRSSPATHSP
Outline: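 HepG2 transiently transfected with multiplex GAL4-UAS reporter units including a human RARa–GAL4 chimera; 24 h compound exposure. Reporter mRNA quantified by RT-PCR, 6-FAM labeling and capillary electrophoresis; gain of signal versus DMSO.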

[19] = biological target: human RAR-related Orphan Receptor beta (RORb), RORB (gene 6096) (UniProt Q92753); assay: ATG_RORb_TRANS: Attagene TRANS-FACTORIAL HepG2 Assay for human RAR-related Orphan Receptor beta (RORb) (AID 2283010; active means hit-call score of the fitted dose curve at least 0.9, where 1 is the maximum)
Chain of human RAR-related Orphan Receptor beta (RORb), RORB (gene 6096) (Q92753 whole entry, looked up, the tested form may be a part): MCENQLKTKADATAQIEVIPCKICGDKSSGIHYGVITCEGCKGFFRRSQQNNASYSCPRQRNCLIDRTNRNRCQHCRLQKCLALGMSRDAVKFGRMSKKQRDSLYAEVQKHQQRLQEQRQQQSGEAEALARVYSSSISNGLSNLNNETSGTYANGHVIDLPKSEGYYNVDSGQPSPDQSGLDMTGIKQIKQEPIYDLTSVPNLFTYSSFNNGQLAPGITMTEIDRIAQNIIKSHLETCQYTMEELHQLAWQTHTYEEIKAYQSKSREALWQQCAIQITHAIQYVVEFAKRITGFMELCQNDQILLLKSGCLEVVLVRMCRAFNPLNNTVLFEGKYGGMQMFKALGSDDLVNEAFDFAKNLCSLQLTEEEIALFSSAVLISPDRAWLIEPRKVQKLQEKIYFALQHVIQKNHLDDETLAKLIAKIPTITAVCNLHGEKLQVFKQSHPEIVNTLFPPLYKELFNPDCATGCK
Outline: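 Multiplexed transcription-factor reporter assay: HepG2 cells transiently carrying NR-Gal4/GAL4-UAS constructs, 24 h treatment, mRNA quantified by RT-PCR plus capillary electrophoresis fluorescence; activity scored as induction over DMSO.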

[20] = biological target: human Retinoic Acid Receptor gamma (RARg), RARG (gene 5916) (UniProt P13631); assay: ATG_RARg_TRANS: Attagene TRANS-FACTORIAL HepG2 Assay for human Retinoic Acid Receptor gamma (RARg) (AID 2283009; active means hit-call score of the fitted dose curve at least 0.9, where 1 is the maximum)
Chain of human Retinoic Acid Receptor gamma (RARg), RARG (gene 5916) (P13631 whole entry, looked up, the tested form may be a part): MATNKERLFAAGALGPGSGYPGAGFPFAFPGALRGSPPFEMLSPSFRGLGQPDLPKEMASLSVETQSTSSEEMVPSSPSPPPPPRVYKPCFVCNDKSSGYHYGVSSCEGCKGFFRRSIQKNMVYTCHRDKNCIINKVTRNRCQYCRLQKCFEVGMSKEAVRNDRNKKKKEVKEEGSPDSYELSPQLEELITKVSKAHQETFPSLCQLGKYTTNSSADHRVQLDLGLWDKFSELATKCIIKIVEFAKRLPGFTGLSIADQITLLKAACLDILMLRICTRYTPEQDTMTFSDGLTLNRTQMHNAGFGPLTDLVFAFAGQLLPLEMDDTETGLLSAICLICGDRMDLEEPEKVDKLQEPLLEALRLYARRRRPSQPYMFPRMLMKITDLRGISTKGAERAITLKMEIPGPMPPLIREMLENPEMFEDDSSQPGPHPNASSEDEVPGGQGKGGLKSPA
Outline: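 Gain-of-signal relative to DMSO is reported from fluorescent capillary electrophoresis of RT-PCR reporter products. These came from HepG2 cells expressing transfected RARg-GAL4 chimeras with UAS reporters, harvested 24 h after dosing.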

Measured: AC50

N#CCc1ccc(Cl)cc1
inactive: [1] | [2] | [3] | [4] | [5] | [6] | [7] | [8]

Oc1c(I)cc(I)cc1I
inactive: [1] | [3] | [9] | [5] | [10] | [6] | [15]
active: [4] 34.5 µM | [11] 10.5 µM | [12] 15.5 µM | [13] 20 µM | [14] 16.6 µM | [16] 11.4 µM | [7] 9.7 µM | [8] 6.69 µM

CCOP(OCC)OCC
inactive: [1] | [2] | [3] | [4] | [5] | [17] | [18] | [8]

OCC(O)CCl (configuration not stated)
inactive: [1] | [2] | [3] | [4] | [5] | [6] | [7] | [8] | [19]

ClC1(Cl)C2(Cl)C3(Cl)C4(Cl)C(Cl)(Cl)C5(Cl)C3(Cl)C1(Cl)C5(Cl)C24Cl (configuration not stated)
not listed: [3] | [7] | [9] | [14] | [17] | [18] | [20]
inactive: all other assays above

CCc1ccccc1N
inactive: [1] | [2] | [4] | [14] | [7] | [8] | [19]

CCCCCCCCC(=O)NCc1ccc(O)c(OC)c1
active: [1] 151 µM | [16] 13.6 µM | [7] 27.3 µM
not listed: [5] | [9] | [13] | [17] | [18] | [19]
inactive: all other assays above

CN(CCCC(=O)c1cccnc1)N=O
inactive: [1] | [2] | [3] | [4] | [5] | [14] | [6] | [8] | [19]

CC(=O)C(Cl)C(=O)N(C)C (configuration not stated)
active: [9] 25.9 µM | [5] 178 µM | [10] 5.13 µM | [11] 30.1 µM | [12] 20 µM | [13] 21.6 µM | [16] 20 µM
not listed: [3] | [17] | [18] | [20]
inactive: all other assays above

CC(=O)OC(c1ccccc1)C(Cl)(Cl)Cl (configuration not stated)
active: [8] 59 µM
not listed: [3] | [17] | [18] | [19] | [20]
inactive: all other assays above

O=S(=O)(c1ccc(Cl)cc1)c1ccc(Cl)cc1
active: [7] 7.7 µM | [8] 7 µM
inactive: [1] | [2] | [4] | [5] | [10] | [11] | [12] | [6] | [15] | [16]

CCCCOCCOC(C)=O
inactive: [1] | [2] | [9] | [4] | [5] | [6] | [7] | [8]

COP(=S)(OC)Oc1ccc(S(=O)(=O)N(C)C)cc1
active: [9] 35.2 µM
not listed: [3] | [6] | [13] | [17] | [18] | [19] | [20]
inactive: all other assays above
